# Assay results from PubChem BioAssay (NCI).
# Compounds without any hit were thinned out: in the full panel of roughly 83,000, 20% have a hit.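 In brief: 96-well plates, 48 h treatment, single concentration, percent growth endpoint.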 Active and inactive are the calls of the source. The calls were made as follows: active = growth percent below 10; inactive = the rest.
# System: OVCAR-5 ovarian
# Test: NCI-60 one-dose screen, 48 h (100 = growth as untreated, 0 = no growth, -100 = all killed)
# Settings: 10 µM unless noted
row,Compound,growth
1,Clc1ccc(/C=C/c2nc(Nc3ccc(Cl)cc3)c3ccccc3n2)cc1,106% (inactive)
2,C=C1C(=O)O[C@H]2[C@H]1CC/C(COC(=O)/C=C\C(=O)NCc1ccc(Cn3c(=O)sn(CCCC)c3=O)cc1)=C\CC[C@@]1(C)O[C@@H]21,-78.9% (active)
3,C=C1C(=O)O[C@H]2[C@H]1CC/C(C(=O)NCCCCCCCCNC(=O)/C1=C/CC[C@@]3(C)O[C@H]3[C@H]3OC(=O)C(=C)[C@@H]3CC1)=C\CC[C@@]1(C)O[C@@H]21,97.1% (inactive)
4,Cc1nc(Nc2ccc(N)cc2)c2ccccc2n1,100% (inactive)
5,OC(COc1cccc2ccccc12)CN1CCN(c2ccccc2)CC1 (stereo not drawn),102% (inactive)
6,C=C1C(=O)O[C@H]2[C@H]1CC/C(COC(=O)/C=C\C(=O)NCc1ccc(Cn3c(=O)sn(-c4ccc(OC)cc4)c3=O)cc1)=C\CC[C@@]1(C)O[C@@H]21,-86.8% (active)
7,CC(C)(C)OC(=O)N1Cc2cc3ccccc3nc2C1CO (stereo not drawn),110% (inactive)
8,NC(=Nc1ccc(N)cc1)C(N)=Nc1ccc(N)cc1,105% (inactive)
9,Clc1ccc(-c2nc(NCCc3ccccc3)nc3c(NCCc4ccccc4)cnn23)cc1,91.2% (inactive)
10,C=C1C(=O)O[C@H]2[C@H]1CC/C(COC(=O)/C=C\C(=O)NCc1ccc(Cn3c(=O)sn(-c4ccc(Cl)cc4)c3=O)cc1)=C\CC[C@@]1(C)O[C@@H]21,-86.2% (active)
11,CC(=O)Nc1ccc(C(=O)/C=C/c2ccccc2)cc1,94.6% (inactive)
12,COc1ccc(-n2nnc(C(=O)NCCc3c[nH]c4ccc(F)cc34)c2C)cc1,101% (inactive)
13,O=[N+]([O-])c1ccc(-c2cc3c(Nc4ccc(Sc5nc6ccccc6s5)c(Cl)c4)ncnc3s2)cc1,49.9% (inactive)
14,OCCCCc1nccc2c1[nH]c1ccccc12,98.4% (inactive)
15,CCOC(=O)c1sc(-c2ccc(OS(=O)(=O)c3ccc(C(C)(C)C)cc3)c(C=O)c2)nc1C,64.3% (inactive)
16,CCOC(=O)C1=C(C)NC(SCc2nnc(-c3ccc(Cl)cc3)o2)=NC1c1ccc(Cl)cc1Cl (stereo not drawn),89% (inactive)
17,CCN(CC)CCOc1ccc(/C(=C(\C)c2ccc(OC)c(F)c2)c2ccc(Cl)cc2)cc1,72.9% (inactive)
18,O=C1/C(=C/c2ccccc2[N+](=O)[O-])COc2ccc(O)c(O)c21,-33% (active)
19,O=C(O)c1ccc(CO)o1,108% (inactive)
20,Cn1ccnc1C(=O)/C=C/c1ccc(C(=O)Nc2ccc(S(F)(F)(F)(F)F)cc2)cc1,10.2% (inactive)

row,Compound,growth
1,COc1ccc(/C=C2\COc3ccc(O)cc3C2=O)cc1OC,86.8% (inactive)
2,O=C(Nc1ccccc1)c1sc(-c2cccc(C(F)(F)F)c2)cc1O,104% (inactive)
3,COc1ccc(/C(C)=C(\c2ccc(Cl)cc2)c2ccc(OCCCN(C)C)cc2)cc1F,72.6% (inactive)
4,COc1ccc(Cn2cnc3cc(C(=O)Nc4cccc5ccccc45)ccc32)c(OC)c1,16.3% [30 µM] (inactive)
5,COc1ccc(-n2sc(=O)n(Cc3ccc(COC(=O)C(C)c4ccc(CC(C)C)cc4)cc3)c2=O)cc1 (stereo not drawn),63.6% (inactive)
6,CC(C)(C)N1CC(OC(N)=O)C1,110% (inactive)
7,O=C1NCC(=O)N(Cc2ccco2)[C@H]1Cc1ccccc1,106% (inactive)
8,Cc1cc(C(c2ccccc2)c2ccccc2)ccc1NS(=O)(=O)c1ccccc1,114% (inactive)
9,c1ccc2[nH]c(SSc3nc4ncncc4[nH]3)nc2c1,44.6% (inactive)
10,O[C@H]1CO[C@H]2[C@@H]1OC[C@@H]2Oc1ccc(Nc2ccnc(Nc3ccc(O[C@H]4CO[C@H]5[C@@H]4OC[C@@H]5O)c(Cl)c3)n2)cc1Cl,27.6% (inactive)
11,CCOC(=O)c1cnn2c(-c3ccc(Cl)cc3)nc(NCc3ccccc3)nc12,100% (inactive)
12,COc1ccc(/C(C)=C(\c2ccc(Cl)cc2)c2ccc(OCCN3CCCCC3)cc2)cc1F,51.5% (inactive)
13,Cn1cc(-c2ccc3nc(-c4ccc(CC(=O)Nc5cc(C(C)(C)C)no5)cc4)cnc3c2)cn1,44.8% [30 µM] (inactive)
14,Nc1ccc(-c2cc3c(Nc4ccc(OCc5cccc(F)c5)c(Cl)c4)ncnc3s2)cc1,77.9% (inactive)
15,CC(C)OC(=O)NNC(=O)c1ccncc1,98.5% (inactive)
16,CCOC(=O)N1CCc2c(sc3c2C(=O)N[C@H](c2ccc(OC)cc2)N3)C1,108% (inactive)
17,O=[N+]([O-])c1ccc(-c2cc3c(Nc4ccc(OCc5cccc(Cl)c5)c(Cl)c4)ncnc3s2)cc1,88.2% (inactive)
18,CCOC(=O)c1ccc(NC(=O)CCCN(CC)CC)cc1,106% (inactive)
19,Nc1ccn(C2OC(F)(CO)C(O)C2F)c(=O)n1 (stereo not drawn),97.4% (inactive)

# System: OVCAR-4 ovarian
# Test: as above
# Settings: 10 µM unless noted
row,Compound,growth
1,Clc1ccc(/C=C/c2nc(Nc3ccc(Cl)cc3)c3ccccc3n2)cc1,112% (inactive)
2,C=C1C(=O)O[C@H]2[C@H]1CC/C(COC(=O)/C=C\C(=O)NCc1ccc(Cn3c(=O)sn(CCCC)c3=O)cc1)=C\CC[C@@]1(C)O[C@@H]21,-81.8% (active)
3,C=C1C(=O)O[C@H]2[C@H]1CC/C(C(=O)NCCCCCCCCNC(=O)/C1=C/CC[C@@]3(C)O[C@H]3[C@H]3OC(=O)C(=C)[C@@H]3CC1)=C\CC[C@@]1(C)O[C@@H]21,73.1% (inactive)
4,Cc1nc(Nc2ccc(N)cc2)c2ccccc2n1,91.2% (inactive)
5,OC(COc1cccc2ccccc12)CN1CCN(c2ccccc2)CC1 (stereo not drawn),91.9% (inactive)
6,C=C1C(=O)O[C@H]2[C@H]1CC/C(COC(=O)/C=C\C(=O)NCc1ccc(Cn3c(=O)sn(-c4ccc(OC)cc4)c3=O)cc1)=C\CC[C@@]1(C)O[C@@H]21,-77% (active)
7,CC(C)(C)OC(=O)N1Cc2cc3ccccc3nc2C1CO (stereo not drawn),96% (inactive)
8,NC(=Nc1ccc(N)cc1)C(N)=Nc1ccc(N)cc1,101% (inactive)
9,Clc1ccc(-c2nc(NCCc3ccccc3)nc3c(NCCc4ccccc4)cnn23)cc1,7.73% (active)
10,C=C1C(=O)O[C@H]2[C@H]1CC/C(COC(=O)/C=C\C(=O)NCc1ccc(Cn3c(=O)sn(-c4ccc(Cl)cc4)c3=O)cc1)=C\CC[C@@]1(C)O[C@@H]21,-78.4% (active)
11,CC(=O)Nc1ccc(C(=O)/C=C/c2ccccc2)cc1,99.9% (inactive)
12,COc1ccc(-n2nnc(C(=O)NCCc3c[nH]c4ccc(F)cc34)c2C)cc1,107% (inactive)
13,O=[N+]([O-])c1ccc(-c2cc3c(Nc4ccc(Sc5nc6ccccc6s5)c(Cl)c4)ncnc3s2)cc1,35.2% (inactive)
14,OCCCCc1nccc2c1[nH]c1ccccc12,89.6% (inactive)
15,CCOC(=O)c1sc(-c2ccc(OS(=O)(=O)c3ccc(C(C)(C)C)cc3)c(C=O)c2)nc1C,39.2% (inactive)
16,CCOC(=O)C1=C(C)NC(SCc2nnc(-c3ccc(Cl)cc3)o2)=NC1c1ccc(Cl)cc1Cl (stereo not drawn),52.7% (inactive)
17,CCN(CC)CCOc1ccc(/C(=C(\C)c2ccc(OC)c(F)c2)c2ccc(Cl)cc2)cc1,73.1% (inactive)
18,O=C1/C(=C/c2ccccc2[N+](=O)[O-])COc2ccc(O)c(O)c21,2.9% (active)
19,O=C(O)c1ccc(CO)o1,98.3% (inactive)
20,Cn1ccnc1C(=O)/C=C/c1ccc(C(=O)Nc2ccc(S(F)(F)(F)(F)F)cc2)cc1,33.5% (inactive)

row,Compound,growth
1,COc1ccc(/C=C2\COc3ccc(O)cc3C2=O)cc1OC,92.8% (inactive)
2,O=C(Nc1ccccc1)c1sc(-c2cccc(C(F)(F)F)c2)cc1O,76.1% (inactive)
3,COc1ccc(/C(C)=C(\c2ccc(Cl)cc2)c2ccc(OCCCN(C)C)cc2)cc1F,54.1% (inactive)
4,COc1ccc(Cn2cnc3cc(C(=O)Nc4cccc5ccccc45)ccc32)c(OC)c1,44.4% [30 µM] (inactive)
5,COc1ccc(-n2sc(=O)n(Cc3ccc(COC(=O)C(C)c4ccc(CC(C)C)cc4)cc3)c2=O)cc1 (stereo not drawn),18.3% (inactive)
6,CC(C)(C)N1CC(OC(N)=O)C1,101% (inactive)
7,O=C1NCC(=O)N(Cc2ccco2)[C@H]1Cc1ccccc1,103% (inactive)
8,Cc1cc(C(c2ccccc2)c2ccccc2)ccc1NS(=O)(=O)c1ccccc1,98.5% (inactive)
9,c1ccc2[nH]c(SSc3nc4ncncc4[nH]3)nc2c1,33.9% (inactive)
10,O[C@H]1CO[C@H]2[C@@H]1OC[C@@H]2Oc1ccc(Nc2ccnc(Nc3ccc(O[C@H]4CO[C@H]5[C@@H]4OC[C@@H]5O)c(Cl)c3)n2)cc1Cl,19.8% (inactive)
11,CCOC(=O)c1cnn2c(-c3ccc(Cl)cc3)nc(NCc3ccccc3)nc12,5.61% (active)
12,COc1ccc(/C(C)=C(\c2ccc(Cl)cc2)c2ccc(OCCN3CCCCC3)cc2)cc1F,29.1% (inactive)
13,Cn1cc(-c2ccc3nc(-c4ccc(CC(=O)Nc5cc(C(C)(C)C)no5)cc4)cnc3c2)cn1,28.7% [30 µM] (inactive)
14,Nc1ccc(-c2cc3c(Nc4ccc(OCc5cccc(F)c5)c(Cl)c4)ncnc3s2)cc1,54.8% (inactive)
15,CC(C)OC(=O)NNC(=O)c1ccncc1,101% (inactive)
16,CCOC(=O)N1CCc2c(sc3c2C(=O)N[C@H](c2ccc(OC)cc2)N3)C1,102% (inactive)
17,O=[N+]([O-])c1ccc(-c2cc3c(Nc4ccc(OCc5cccc(Cl)c5)c(Cl)c4)ncnc3s2)cc1,41.1% (inactive)
18,CCOC(=O)c1ccc(NC(=O)CCCN(CC)CC)cc1,111% (inactive)
19,Nc1ccn(C2OC(F)(CO)C(O)C2F)c(=O)n1 (stereo not drawn),73.2% (inactive)
